Results filed as inconclusive are left out. Where a call stands in place of a potency, no number is given. Values without a mark were called inactive. Active and inactive are the calls of the source. Calls come from the whole dose curve; as a rule, active = well fitted inhibition curve with a large enough effect; inconclusive = small, poorly fitted or top-dose-only effect; inactive = no such curve, though single readings can be large or run the other way.
What was measured:
[1] = system: Zika virus NS2B-NS3 protease (unlinked complex); assay: Primary screen GU Rhodamine qHTS for Zika virus inhibitors: Unlinked NS2B-NS3 protease assay (AID 1347159); note: nearly all actives have a fitted effect of over 60% in size
Summary of the method: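 Noncovalent NS2B hydrophilic domain/NS3 protease complex (25 nM final) in 10 mM Tris-HCl pH 8.0, 0.01% Tween 20, preincubated 15 min with compounds (up to 114 microM), then 1.5 microM Rhodamine110 substrate. Fluorescence change over 15 min fitted to 4-parameter Hill.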

[2] = system: Zika virus NS2B-NS3 protease (linked construct); assay: Primary screen NINDS Rhodamine qHTS for Zika virus inhibitors (AID 1347160); note: nearly all actives have a fitted effect of over 55% in size
Summary of the method: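 Purified NS2B-NS3 protease with the NS2B hydrophilic domain joined by a flexible linker (25 nM) in 10 mM Tris-HCl pH 8.0, 0.01% Tween 20, preincubated 15 min at RT with compound; Rhodamine110 peptide substrate 1.5 µM; fluorescence change over 15 min; 4-parameter Hill fit.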

Row | Compound | activity change, negative = inhibition [1] | activity change, negative = inhibition [2] | Potency [1] | Potency [2]
1 | C[C@@H]1O[C@@H](O[C@H]2[C@H](OC(=O)[C@]34CCC(C)(C)C[C@H]3C3=CCC5[C@@]6(C)C[C@H](O)[C@H](O[C@@H]7O[C@H](CO)[C@@H](O)[C@H](O)[C@H]7O)[C@@](C)(CO)C6[C@H](O)C[C@@]5(C)[C@]3(C)CC4)OC[C@H](O)[C@@H]2O)[C@H](O)[C@H](O)[C@H]1O[C@@H]1OC[C@@H](O)[C@H](O[C@@H]2OC[C@](O)(CO)[C@H]2O)[C@H]1O (stereo partly specified) | -1.32% [at 19.1 µM] | 21.5% [at 10.7 µM] | – | –
2 | O=C(CN1C(=O)C2(CCCC2)NCC1c1cc(F)cc(F)c1)Nc1ccc2c(c1)CC1(C2)C(=O)Nc2ncccc21 (stereo unspecified) | – | – | inactive | inactive
3 | C[C@]1(CO)CCC[C@]2(C)C3=C(CCC12)COC3 (stereo partly specified) | – | – | inactive | inactive
4 | CN(CCc1ccc(Nc2ncc(-c3cccnc3)s2)cc1)Cc1ccccc1 | – | – | inactive | inactive
5 | NC1(C(=O)NC(CCO)c2ccc(Cl)cc2)CCN(c2ncnc3[nH]ccc23)CC1 (stereo unspecified) | – | – | inactive | inactive
6 | O=C(O)c1ccc(CN2CCC(CN[C@@H]3C[C@H]3c3ccccc3)CC2)cc1 | – | – | inactive | inactive
7 | CC1CCC2(OC1)OC1CC3C4CC=C5CC(O)CC(O[C@@H]6OC[C@@H](O)[C@H](O)[C@H]6O)C5(C)C4CCC3(C)C1(O)C2C (stereo partly specified) | – | – | inactive | inactive
8 | COc1cc2ncnc(Nc3cccc(O)c3)c2cc1OC | – | – | inactive | inactive
9 | C=CC1(C)C=C2CCC3C(C)(C)C(O[C@@H]4O[C@@H](CO)[C@H](O)[C@H]4O)CCC3(C)C2CC1O[C@@H]1O[C@H](C)[C@H](O)[C@H](O)[C@H]1O (stereo partly specified) | – | – | inactive | inactive
10 | Cc1cccc(C)c1OCc1cc(C(=O)N2CCC(c3ccncc3)CC2)no1 | – | – | inactive | inactive
11 | CC(=O)OC1C(OC(=O)c2ccccc2)C2C(C)(C)CC(=O)CC2(C)C23CCC(C)(C2)C(O)CC13 (stereo unspecified) | – | – | inactive | inactive
12 | COC(=O)C1(C)CCC2(C(=O)O)CCC3(C)C(=CCC4C5(C)CC(O)C(OC6OCC(O)C(O)C6O)C(C)(CO)C5CCC43C)C2C1 (stereo unspecified) | – | – | inactive | inactive
13 | C[C@@H](Oc1cc(-n2cnc3ccc(OC4CCN(C)CC4)cc32)sc1C(N)=O)c1ccccc1C(F)(F)F | – | – | inactive | inactive
14 | CC1(C)CC[C@]2(C(=O)O)CC[C@]3(C)C(=CCC4[C@@]5(C)CC[C@H](O[C@@H]6O[C@H](CO)[C@@H](O)[C@H](O)[C@H]6O[C@@H]6O[C@H](CO)[C@@H](O)[C@H](O)[C@H]6O)[C@@](C)(CO)C5CC[C@]43C)[C@@H]2C1 (stereo partly specified) | – | – | inactive | inactive
15 | O=C(OC[C@H]1O[C@H](O[C@]2(CO)O[C@H](CO)[C@@H](O)[C@@H]2O)[C@H](O)[C@@H](O)[C@@H]1O)c1ccccc1 | – | – | inactive | inactive
16 | COc1ccc2nc(S(=O)(=O)Cc3ncc(C)c(OC)c3C)[nH]c2c1 | – | – | inactive | inactive
17 | CC(=O)O[C@H]1[C@H](O[C@H]2[C@@H]3C=CO[C@@H](O[C@@H]4O[C@H](CO)[C@@H](O)[C@H](O)[C@H]4O)[C@@H]3[C@@]3(CO)O[C@@H]23)O[C@@H](C)[C@H](OC(=O)/C=C/c2ccccc2)[C@H]1OC(=O)/C=C/c1ccccc1 | – | – | inactive | inactive
18 | CC(=O)c1cc2c(cc1O)OC(C)(C)C=C2 | – | – | inactive | inactive
19 | C=C[C@H]1C(O[C@@H]2O[C@H](CO)[C@@H](O)[C@H](O)[C@H]2O)OC=C2C(=O)N3CCc4c([nH]c5ccccc45)[C@H]3C[C@H]21 (stereo partly specified) | – | – | inactive | inactive
20 | COC(=O)CC1CC(c2ccc(O)cc2)=NO1 (stereo unspecified) | – | – | inactive | inactive
21 | CC(=O)C12OC(C)(C)OC1CC1C3CCC4=CC(=O)C=CC4(C)C3(F)C(O)CC12C (stereo unspecified) | – | – | inactive | inactive
22 | CC(=O)OC12COC1CC(O)C1(C)C(=O)C(O)C3=C(C)C(OC(=O)C(O)C(NC(=O)OC(C)(C)C)c4ccccc4)CC(O)(C(OC(=O)c4ccccc4)C21)C3(C)C (stereo unspecified) | – | – | inactive | inactive
23 | COc1cccc2cc3c(c(O[C@@H]4O[C@H](CO[C@@H]5O[C@H](CO)[C@@H](O)[C@H](O)[C@H]5O)[C@@H](O)[C@H](O)[C@H]4O)c12)C(C)OC3=O (stereo partly specified) | – | – | inactive | inactive
24 | CCN1CCN(Cc2ccc(Nc3ncc(F)c(-c4cc(F)c5nc(C)n(C(C)C)c5c4)n3)nc2)CC1 | – | – | inactive | inactive
25 | Nc1ccc(-c2cccc3c(=O)cc(N4CCOCC4)oc23)cc1 | – | – | inactive | inactive
26 | CON(C)C(=O)[C@H](O)[C@H](Cc1ccccc1)NC(=O)c1cc2cc(Cl)ccc2[nH]1 | – | – | inactive | inactive
27 | O=C1CCC(c2ccccc2)(C2CCN(Cc3ccc(I)cc3)CC2)C(=O)N1 (stereo unspecified) | – | – | inactive | inactive
28 | CC(NC(=O)C(O)C(C)C)C(=O)NC1C(=O)N(C)CCc2ccccc21 (stereo unspecified) | – | – | inactive | inactive

— PubChem BioAssay (NCATS)
